Sampled rows, rich in hits. Any-hit rate of the full collection: about 19%.
TDP1 cell noCPT: qHTS for Inhibitors of human tyrosyl-DNA phosphodiesterase 1 (TDP1): qHTS in cells in absence of CPT. DT40 Tdp1-/- hTDP1 cells, no CPT, ATP luminescence, 48 h. Potency, µM (highest dose often 46.2 µM), hits mostly inhibitors. 15% of 420,000 active. AID 686978, 2013; also: nearly all actives have a fitted effect of over 55% in size
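Stably hTDP1-transfected Tdp1-null chicken DT40 cells were treated with library compounds minus camptothecin and grown for at least 48 hr at 37 °C, after which cellular ATP was quantified by luminescence.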
DT40 TDP1 CPT: DT40-hTDP1 cell growth loss with CPT. chicken DT40 Tdp1-/-;hTDP1 cells + 20 nM CPT, ATP luminescence, 48 h. Potency, µM (titrated, usually from 46.2 µM), most hits filed as inhibitors. 12% of 420,000 active; also: nearly all actives have a fitted effect of over 55% in size
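Chicken DT40 Tdp1-/- cells stably complemented with human TDP1 were seeded at 400 cells/well in medium containing 20 nM camptothecin, exposed to pin-transferred compounds, and grown at 37 °C for at least 48 hr. Viability was read as ATP luminescence.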
HT1080-NT tox: kills 2HG-producing HT-1080-NT fibrosarcoma cells | HT-1080-NT fibrosarcoma viability, CellTiter-Glo ATP luminescence, 48 h | Potency, µM (highest dose often 46.1 µM), most hits filed as cytotoxic | 1.6% of 360,000 active | AID 686970;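 also: NT is the 2HG producing partner of a matched IDH1 knockdown line; nearly all actives have a fitted effect of over 55% in size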
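Luminescent CellTiter-Glo readout after 48 hours of compound exposure at 37 degrees C defined viability of HT-1080-NT cells. Activity was normalized to DMSO wells and cell-free media wells; concentration-response curves were fitted and assigned curve classes.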
HT1080 IDH1KD tx: kills HT-1080 cells with IDH1 knockdown; HT-1080 IDH1 knockdown viability, ATP luminescence, 48 h; Potency, µM (titrated, usually from 46.1 µM), actives largely listed as cytotoxic; 2% of 360,000 active; AID 686971
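Cytotoxicity counter-line: IDH1KD HT-1080, 48 h, CellTiter-Glo. Curves classed by r2, magnitude and activity.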
IL1B secr inh: inhibitors of inflammasome signaling (IL-1 beta secretion). AID 743279. activity change, % at 57.5 µM. THP-1 LPS/ATP IL-1B secretion, AlphaLISA, 16 h; active compounds read low. 4.7% of 360,000 active; in the data active = activity change below about -50%; inconclusive = mostly about -30% to -49%
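THP-1 cells pretreated 1 hr with compounds (up to 57.5 uM final), then stimulated with LPS (250 ng/mL final) plus ATP (1.25 mM final); secreted IL-1B measured by AlphaLISA after 16 hr, decreased signal indicating inhibition.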
A number is an active result; 0 = inactive; ? = inconclusive; - = no result given; ! = repeats disagree; [ ] = another dose, or the depositor's remark. Unless noted, calls follow the shape of the dose curve; as a rule, active = well fitted curve in the direction sought with a large enough effect; inconclusive = small, poorly fitted or top-dose-only effect, or another doubt; inactive = no such curve, though single readings can be large; an effect the other way counts as inactive or inconclusive.

SMILES | TDP1 cell noCPT | DT40 TDP1 CPT | HT1080-NT tox | HT1080 IDH1KD tx | IL1B secr inh
C[C@@H]1CN([C@@H](C)CO)S(=O)(=O)c2ccc(Br)cc2O[C@H]1CN(C)C(=O)Nc1ccc(C(F)(F)F)cc1 | ? | ? | ? | ? | 0
CCc1nnc2c(Nc3ccc(N(CC)CC)cc3C)nc3ccccc3n12 | 18µM | 18µM | - | - | -
CCOc1ccc(CCNC(=O)C(CCC(N)=O)NC(=O)OCc2ccccc2)cc1OCC (configuration not stated) | 0 | 0 | 0 | 0 | 0
O=[N+]([O-])c1cccc(N/N=C/c2cc([N+](=O)[O-])ccc2O)c1 | ? | 0 | 23µM | 15µM | 0
O=C(NCCc1ccc(Cl)cc1)c1cccc(NC2=NC3CS(=O)(=O)CC3S2)c1 (configuration not stated) | 0 | 0 | 0 | 0 | 0
Cc1ccc(N(C)C(=O)c2ccc(CNc3c(N4CCC(C)CC4)c(=O)c3=O)cc2)cc1 | ? | ? | 0 | 0 | 0
CN(C)CC/C=C1/c2cc(F)ccc2CSc2ccc(F)cc21 | 0 | ? | 0 | 0 | 0
CCCCOc1ccc(C(=O)NCC2(N3CCN(C)CC3)CCCCC2)cc1 | 18.4µM | ? | - | - | -
Cc1ccc(C(=O)/C=C/c2ccccc2[N+](=O)[O-])cc1 | 18.4µM | ? | ? | ? | -57.2
COc1ccc(CN(C(=O)CCC(=O)Nc2cc(C)on2)C(C(=O)NC(C)(C)C)c2cccc(OC)c2OC)cc1 (configuration not stated) | 0 | 0 | 0 | 0 | 0
Cc1sc2ccccc2[n+]1CC(=O)c1ccc(F)cc1 | 0 | 0 | - | - | -
CSc1ncccc1C(=O)NCC12CC3CC(CC(C3)C1)C2 | 0 | 0 | 0 | 0 | 0
O=C(Cn1ncc2c([nH]c3ccccc32)c1=O)NCc1cccc(Cl)c1 | 0 | 0 | - | - | -
O=C(Nc1ccc2ccccc2c1)c1nc(S(=O)(=O)Cc2ccccc2F)ncc1Cl | 1.26µM | 0.708µM | - | - | -
O=c1c2ccccc2c2ccccc2c(=O)n1Nc1ccccc1 | 0 | 0 | ? | 13µM | 0
C=CCNC(=S)NNC(=O)COc1ccc(Br)cc1 | 0 | 0 | 0 | 0 | 0
CCNc1nc(-c2sc(NC(=O)C(C)(C)C)nc2C)c(-n2cc(-c3ccccc3)nn2)s1 | 7.31µM | 10.3µM | ? | ? | -76.5
COc1cccc(Nc2cc(N3CCOCC3)c3nonc3c2[N+](=O)[O-])c1 | 18.4µM | 20.6µM | 0 | 0 | 0
CN1C(=O)C(O)(CC(=O)c2ccc3c(c2)OCO3)c2ccccc21 (configuration not stated) | 0 | 0 | 0 | 0 | 0
c1csc(-c2nc(NCC3CCCO3)c3ccccc3n2)c1 (configuration not stated) | ? | ? | 0 | 0 | -90
COc1ccc(OC)c(Nc2nc(-c3sc(N)nc3C)cs2)c1 | 26µM | ? | ? | 0 | ?
N=c1nc(N)nc2n1NC(c1ccc(F)cc1)=CS2 | 16.4µM | 18.4µM | ? | ? | ?
COc1ccc(N2CCN(C(=O)c3cc(=O)c4cc(C)cc(C)c4o3)CC2)cc1 | ? | 13µM | 0 | 0 | -77
O=C(CN1Cc2ccccc2C1=O)Nc1cc(F)ccc1F | 0 | 0 | - | - | -
CCOC(=O)C(C(=O)OCC)C1N=C(N)N=C2Oc3ccccc3N21 (configuration not stated) | 0 | 0 | ? | 10µM | 0
SMILES | TDP1 cell noCPT | DT40 TDP1 CPT | HT1080-NT tox | HT1080 IDH1KD tx | IL1B secr inh
O=C(O)C1CCc2nc(NCc3ccccc3)nc(NCc3ccccc3)c2C1 (configuration not stated) | 0 | 0 | 0 | 0 | 0
Cc1ccccc1NC(=O)c1c(C)oc2ccc(O)c(CN3CCC(C)CC3)c12 | 23µM | 16µM | - | - | -
CCc1nnc(NC(=O)CSc2nnc(CNc3ccc(Cl)cc3)o2)s1 | 0 | 0 | 0 | 0 | 0
CC(C)(C)OC(=O)C[C@@H]1C/C=C\C[C@@H](CC(=O)N(CCO)Cc2ccccc2)C(=O)NC[C@@H](c2ccccc2)OC1=O | ? | 21µM | 0 | 0 | 0
CC(=O)c1ccc(NC(=O)N2CCN(c3cccc(Cl)c3)CC2)cc1 | 12µM | 12µM | 0 | 0 | 0
Cc1cc(O)c(C(C)C)cc1N=Cc1ccc(N(C)C)cc1 | 5.2µM | 2.9µM | 0 | 0 | 0
Cc1ccc(CNC(=O)c2ccc3nc(N4CCCCC4)sc3c2)cc1 | 0 | 0 | - | - | -
C/C(=N/NC(N)=S)c1ccccc1[N+](=O)[O-] | 0 | ? | 0 | 0 | 0
O=C(N/N=C/c1cccc2ccccc12)c1ccc(CN2CCOCC2)cc1 | ? | ? | 0 | 0 | 0
Cc1ccc(-c2cc3nc(-c4ccccc4)cc(N)n3n2)cc1 | 0 | 0 | 0 | 0 | 0
O=C(NCCC1=CCCCC1)C1CCCN(S(=O)(=O)c2ccc(F)cc2)C1 (configuration not stated) | 20.6µM | 11.6µM | 0 | 0 | 0
CN(C)c1nc(N/N=C\c2ccc(Cl)c([N+](=O)[O-])c2)nc(Nc2ccc(F)cc2)n1 | 5.17µM | 5.17µM | ? | ? | -89.5
O=C(/C=C/c1ccnc2ccccc12)c1cccs1 | 13µM | 4.6µM | 18µM | 18µM | -118
Cc1ccc(S(=O)(=O)NNc2ccccc2)c(C)c1 | 18µM | ? | 0 | 0 | 0
CN(C)c1ccc(/C=N/N=C2/NC(=O)/C(=C/c3ccc([N+](=O)[O-])cc3)S2)cc1 | 16µM | ? | 0 | 0 | 0
CCCCCCSc1cccc(-c2nc3ccc(Cl)cn3c2NCc2ccccc2)c1 | 23.1µM | 20.6µM | 0 | 0 | 0
Cc1ccc(OCc2n[nH]c(=S)n2Cc2ccccc2)cc1 | 0 | 0 | 0 | 0 | 0
COc1ccc(CNC(=O)Cn2c(=O)cc(-c3ccccc3)c3c(C)nn(C)c32)cc1 | 0 | 0 | - | - | -
COc1cccc(C(=O)Nc2cccnc2)c1 | 0 | 0 | 0 | 0 | 0
CCOC(=O)C1=C(C)NC(SC(C)=O)=NC1c1ccc(OC(C)=O)c(OC)c1 (configuration not stated) | 0 | ? | ? | ? | 0
COc1cc(NC(=O)Cc2nn(C)c(=O)c3ccccc23)cc(OC)c1OC | ? | ? | 0 | 0 | 0
CC1CCCC(NC(=O)CCC(=O)N2CCOc3ccccc32)C1C (configuration not stated) | ? | ? | 0 | 0 | 0
c1ccc(CSc2nc3ncccn3n2)cc1 | 0 | 0 | 0 | 0 | 0
O=C(CCN1CCOCC1)c1ccc(N2CCCCC2)cc1 | 4.1µM | 1.6µM | 0 | 0 | -73
O=C1C=CC(=O)c2c(O)c(N3CCN(CCOCCO)CC3)c(Br)c(O)c21 | 0.92µM | 0.651µM | ? | 5.8µM | -116.9
SMILES | TDP1 cell noCPT | DT40 TDP1 CPT | HT1080-NT tox | HT1080 IDH1KD tx | IL1B secr inh
COc1ccccc1-c1sc2ccccc2c1-c1ccc2c(c1)OCO2 | ? | 23.1µM | 0 | 0 | 0
CNc1nc(-c2ccccc2C(F)(F)F)nc2ccccc12 | 0 | ? | - | - | -
CCc1ccc(CNC(=O)C2Cc3cc(S(=O)(=O)N4CCCCCC4)ccc3N2C(C)=O)cc1 (configuration not stated) | ? | 23µM | - | - | -
Cn1c(SCC(=O)c2ccc(F)cc2)nc2cccnc21 | 0 | ? | 0 | 0 | 0
COc1cccc(-c2cc(C(F)(F)F)nc(-n3cncn3)n2)c1 | 0 | 0 | 0 | 0 | 0
CC(C)(/C=N/NC(=O)CSCc1ccccc1Cl)CCC#N | 0 | 0 | 0 | 0 | 0
COc1ccc(/C=N/Nc2cc(N(C)C)nc(N(C)C)n2)cc1 | ? | ? | 0 | 0 | -75
COc1cc2nc(=S)n3[nH]c(CCn4nc(C)cc4C)nc3c2cc1OC | 1.3µM | 1.64µM | ? | ? | 0
